Calls of active or inactive are those of the source. How the source made its calls: active means hit-call score of the fitted dose curve at least 0.9, where 1 is the maximum; inactive means score below 0.9.
Each compound was assayed on CD40, CD40 (gene 958) (assay: BSK_LPS_CD40: BioMAP Diversity Plus: LPS Assay for CD40 Biomarker Activity (AID 2283076)). Conditions: primary human HUVEC with PBMC; actives raise or lower the signal.
Experimental: BSK_LPS is a cell-based, multiplexed-readout assay that uses umbilical vein endothelium and peripheral blood mononuclear cells, a human vascular primary cell co-culture, with measurements taken at 24 hours after chemical dosing in a 96-well plate.BSK_LPS_CD40 is an assay component measured in the BSK_LPS assay. It measures CD40 antibody related to regulation of gene expression using ELISA technology.Data from the assay component BSK_LPS_CD40 was analyzed into 1 assay endpoint. This assay endpoint, BSK_LPS_CD40, was analyzed with bidirectional fitting relative to DMSO as the negative control and baseline of activity. Using a type of binding reporter, gain or loss-of-signal activity can be used to understand changes in the signaling as they relate to the gene CD40. Furthermore, this assay endpoint can be referred to as a primary readout, because this assay has produced multiple assay endpoints where this one serves a signaling function. To generalize the intended target to other relatable targets, this assay endpoint is annotated to the cytokine intended target family, where the subfamily is inflammatory factor.
The levels of cell surface (or secreted, indicated by the prefix "s") biomarker endpoints were measured by ELISA. Overt cytotoxicity to cells in confluent adherent cultures (all systems other than the BT system) was assessed by measuring total protein levels using sulforhodamine B (SRB) staining in parallel cultures at the time of biomarker measurements, indicated as SRB endpoints. For proliferation assays for adherent cell types, individual cell types are cultured at sub-confluence and relative cell numbers quantified by SRB staining at time points optimized for each system (48 h: 3C and CASM3C systems; 72 h: BT and HDF3CGF systems; 96 h: SAg system). SRB was performed by staining cells with 0.1% SRB after fixation with 10% TCA and reading wells at 560 nm.Viability and proliferation of PBMC (T cells) was quantified by Alamar Blue reduction for the SAg and BT systems. For PBMC viability (referred to as PBMC Cytotoxicity within the assay endpoint names), cells were plated (75,000/well in a 96-well plate) and then chemical samples added for 1 h before addition of activators, SEB and TSST-1 (20 ng/mL final concentration each). Cells were incubated for 90 h. Then, Alamar Blue (20 uL/well) (Invitrogen, Cat DAL1100) was added for 6 h, and the plates were read with a fluorescence microplate reader at 546/580 nm (excitation/emission). For PBMC proliferation, cells were plated and activated as above but incubated for only 16 h prior to addition of Alamar Blue. Plates were read after 6 h.

| SMILES | outcome | AC50 |
| --- | --- | --- |
| Cc1ccc(C)c(C)c1 | inactive | – |
| Cc1nc(C)nc(N2C[C@@H](C)N(c3ccnc([C@@H](C)O)n3)[C@@H](C)C2)n1 | inactive | – |
| Nc1ccccc1N | – | 5.79 µM (active) |
| CCCCN(CCCC)CCCC | inactive | – |
| Cc1cc(NC(=O)C(=O)O)cc(C)c1Oc1ccc(O)c2c1CCC2 | inactive | – |
| Cc1oc(-c2ccccc2)nc1CCOc1cccc2c1ccn2CCC(=O)O | inactive | – |
| Cc1ccccc1Cl | inactive | – |
| CCCCCC(=O)O | inactive | – |
| CCOc1ccc2c(c1)C(C)=CC(C)(C)N2 | inactive | – |
| CCCCCCCCCCCCCO | – | 37.8 µM (active) |
| Nc1nc(N)c2nc(CNc3ccc(C(=O)N[C@@H](CCC(=O)O)C(=O)O)cc3)cnc2n1 | inactive | – |
| CCCCCCC(=O)OCC | inactive | – |
| CCCCCCCCCCCC(=O)OC | inactive | – |
| Cc1ccc(N(C)C)cc1 | inactive | – |
| CCCCCCCCCCC | inactive | – |
| CC(=O)OC/C=C(\C)CCC=C(C)C | inactive | – |
| CCCc1cc(=O)[nH]c(=S)[nH]1 | inactive | – |
| CC1(C)CC(N=C=O)CC(C)(CN=C=O)C1 (stereo not given) | inactive | – |
| OC[C@@H](O)[C@@H](O)[C@H](O)[C@H](O)CO | inactive | – |
| CCc1c(C(=O)NN2CCCCC2)nn(-c2ccc(Cl)cc2Cl)c1-c1ccc(Br)cc1 | – | 12.3 µM (active) |

| SMILES | outcome | AC50 |
| --- | --- | --- |
| CC(C)(C)c1cc(O)c(C(C)(C)C)cc1O | inactive | – |
| NC(=O)Cn1c(=O)cc(CCN2CCN(c3nccc4sccc34)CC2)c2ccc(F)cc21 | inactive | – |
| COC(=O)c1ccc(O)cc1 | inactive | – |
| NCC1(Cc2noc(=O)[nH]2)CCCCC1 | inactive | – |
| COc1ccc(S(=O)(=O)N2C(=O)[C@@](c3ccccc3OC)(N3C[C@H](O)C[C@H]3C(=O)N(C)C)c3cc(Cl)ccc32)c(OC)c1 | – | 20 µM (active) |
| Oc1ccc2ccccc2c1N=Nc1ccccc1 | inactive | – |
| Cc1ccc(C(C)C)c(O)c1 | inactive | – |
| NS(=O)(=O)c1cc2c(cc1Cl)NCNS2(=O)=O | inactive | – |
| FC(F)(F)C(F)(F)C(F)(F)C(F)(F)C(F)(F)C(F)(F)CCI | inactive | – |
| CC(=O)C(C)=CC1C(C)=CCCC1(C)C (stereo not given) | inactive | – |
| C1CCC(SSC2CCCCC2)CC1 | inactive | – |
| C[Si]1(C)O[Si](C)(C)O[Si](C)(C)O[Si](C)(C)O1 | inactive | – |
| Cc1ccc(Cl)cc1 | inactive | – |
| Nc1ccc2c(c1)C(=O)c1ccccc1C2=O | inactive | – |
| CC1(C)NC(=O)NC1=O | inactive | – |
| CC(CO)OC(C)CO (stereo not given) (tested in a mixture with another compound) | inactive | – |
| O=[N+]([O-])C(CO)(CO)CO | inactive | – |
| O=C(N[C@@H](Cc1ccccc1)[C@@H](O)C(=O)N1C[C@@H](O)[C@@H](O)C1)c1cc2cc(Cl)ccc2[nH]1 | inactive | – |
| COCCOC[C@H](CC1(C(=O)NC2CCC(C(=O)O)CC2)CCCC1)C(=O)Oc1ccc2c(c1)CCC2 (stereo not given in full) | inactive | – |
| CN[C@H]1CC[C@@H](c2ccc(Cl)c(Cl)c2)c2ccc(S(N)(=O)=O)cc21 | – | 20 µM (active) |

— PubChem BioAssay (EPA / NIEHS)
